SMN2 splice enh: increases expression of the SMN2 splice variant. AID 1458. 210,000 compounds, 2.8% hits. Potency, µM (highest dose often 46.1 µM), for inactives: top-dose activity change, positive = activation, hits mostly activators. HEK293 SMN2-luciferase splicing reporter, luminescence, 30-36 h; also: % of control where 0% means no effect; nearly all actives have a fitted effect of over 55% in size
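qHTS luciferase splicing reporter: luminescence rises when SMN2 exon 7 is included in transfected HEK293 cells. Compound exposure lasted 30-36 h at 37C, with 4.5 mM final sodium butyrate as control, followed by a ONE-Glo read.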
Rab9 prom act: activates the Rab9 promoter | Huh7 Rab9 promoter-luciferase reporter, luminescence, 24 h | Potency, µM (doses to about 9.22 µM), without a hit: at the highest dose activation, negative = inhibition, actives largely listed as activators | 320,000 compounds, 2.8% hits; also: % of control where 0% means no effect; nearly all actives have a fitted effect of over 60% in size
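Stable Rab9-luc Huh7, 1500 cells/well, 2 h settle; cmpd in DMSO, 24 h, 37 °C/5% CO2; luciferase reagent 10 min RT; luminescence.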
ELG1 genotoxic: genotoxicity induction in ELG1-luciferase HEK293T cells; Potency, µM (top dose mostly 46 µM), for the others: at the top dose activity change, positive = activation, hits mostly activators; HEK293T ELG1-luciferase reporter, luminescence, 16 h; AID 504466; 330,000 compounds, 1.3% hits; also: % of control where 0% means no effect; nearly all actives have a fitted effect of over 60% in size
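After overnight (16 hr) compound treatment at 37 °C, ELG1-luciferase HEK293T cells were lysed with ONE-Glo; luminescence quantified 30 min later at room temperature.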
KinaseGlo FLuc: Kinase-Glo luciferase inhibition (counter-screen); AID 1379; 200,000 compounds, 0.28% hits; Q27757; Potency, µM (highest dose often 38.3 µM), without a hit: at the highest dose activity change, negative = inhibition, most hits filed as inhibitors; Kinase-Glo luciferase, ATP luminescence, 8 min; also: % is scaled to controls: 0 for no effect and ±100 for the full control effect; nearly all actives have a fitted effect of over 60% in size
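Light output from Kinase-Glo luciferase with luciferin and 10 uM ATP in 50 mM imidazole pH 7.2, KCl, MgCl2, Tween 20, BSA; compound pin-delivered, 8-min ambient incubation, then luminescence read.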
NPC1 prom act: NPC1 promoter activation; Huh7 NPC1 promoter luciferase reporter, 24 h; 320,000 compounds, 2.4% hits; Potency, µM (highest dose often 9.22 µM), without a hit: top-dose activation, most hits filed as activators; AID 485313; also: % of control where 0% means no effect; nearly all actives have a fitted effect of over 60% in size
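NPC1 promoter–luciferase Huh7 cells; 24 h compound; luminescence.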
FLuc counter: counter-screen for miR-21 project: firefly luciferase inhibitors or activators; purified FLuc, Km substrates, luminescence inhibition; P08659; 360,000 compounds, 6.9% hits; Potency, µM (titrated, usually from 57.5 µM), for inactives: top-dose activity change, negative = inhibition, most hits filed as inhibitors;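 also: plate controls were vehicle for no effect and reference inhibitor for full effect; nearly all actives have a fitted effect of over 55% in size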
Target sequence (P08659 whole entry, looked up): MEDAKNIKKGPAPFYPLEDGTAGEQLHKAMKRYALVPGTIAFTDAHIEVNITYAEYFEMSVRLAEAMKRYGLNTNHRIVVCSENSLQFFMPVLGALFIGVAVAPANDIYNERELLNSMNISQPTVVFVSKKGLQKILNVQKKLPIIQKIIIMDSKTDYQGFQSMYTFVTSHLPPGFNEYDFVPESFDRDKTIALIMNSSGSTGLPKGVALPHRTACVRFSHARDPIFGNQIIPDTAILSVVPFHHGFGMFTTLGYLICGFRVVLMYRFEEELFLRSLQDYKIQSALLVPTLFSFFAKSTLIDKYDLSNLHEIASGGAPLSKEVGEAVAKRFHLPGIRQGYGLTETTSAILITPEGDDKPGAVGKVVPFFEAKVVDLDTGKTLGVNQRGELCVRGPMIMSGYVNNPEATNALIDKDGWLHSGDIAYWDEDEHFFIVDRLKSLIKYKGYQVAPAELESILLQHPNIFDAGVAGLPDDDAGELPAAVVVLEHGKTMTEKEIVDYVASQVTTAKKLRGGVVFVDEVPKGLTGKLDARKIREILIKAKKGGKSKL
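Purified P. pyralis luciferase, 10 nM final, with Km-level 10 uM D-luciferin and 10 uM ATP in 50 mM Tris acetate pH 7.5, 10 mM Mg acetate, 0.01% Tween-20, 0.05% BSA; 6-point qHTS titration about 60 µM downward; luminescence read.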
An asterisk follows results filed as active; ? = inconclusive; · = no result shown; [ ] = remark or other dose. Rows were chosen to be rich in hits. Some 7.4% of all compounds tested hit in one or more screens of this group. Calls follow the shape of the dose curve; as a rule, active = well fitted curve in the direction sought with a large enough effect; inconclusive = small, poorly fitted or top-dose-only effect, or another doubt; inactive = no such curve, though single readings can be large; an effect the other way counts as inactive or inconclusive. Potency is read from the fitted curve at half-maximal effect.

SMILES | SMN2 splice enh | Rab9 prom act | ELG1 genotoxic | KinaseGlo FLuc | NPC1 prom act | FLuc counter
C/C(CC(=O)Nc1ccccc1-c1ccccc1)=N\NC(=O)COc1ccc(C)cc1Br | -11% | 22% | 23µM* | 3% | 15% | -11%
Nc1nc(C2CCOCC2)cs1 | · | 1% | 0% | · | 2% | -2%
Nc1nc(CSc2nc3ccccc3[nH]2)cs1 | 19% | ? | 12% | 0% | ? | ?
O=C(Nc1ccc(N2CCCC2)cc1)c1cc2ccccc2o1 | · | 2µM* | ? | · | 3.5µM* | 3µM*
Cc1cccc(NC(=O)c2cn(-c3ccccc3)nc2-c2ccccc2)c1 | 8% | -1% | 1% | 2% | -2% | 13µM*
NS(=O)(=O)c1ccc(CCNC(=O)c2ccc3ccccc3n2)cc1 | 12% | 1% | ? | -2% | 12% | ?
COc1ccc(C(=O)CN2C(=O)COc3ccccc32)cc1 | · | -2% | 6% | 0% | -6% | 2%
COc1ccc(/C=C/C(=O)O)cc1 | · | · | -1% | -2%[39.9 µM] | · | ·
Cc1onc(-c2ccccc2)c1C(=O)Nc1cccc(S(=O)(=O)N2CCCCC2)c1 | · | · | -4% | · | · | ·
CC(=O)c1cccc(NC(=O)Cn2c(-c3cncs3)nc3ccccc32)c1 | -7% | · | · | · | · | -16%
Cc1ccccc1COc1ccc(-c2nn[nH]n2)cc1 | · | 21% | 9% | · | 4% | 27µM*
CN(C)S(=O)(=O)c1ccc(N2CCCC2)c(C(=O)NNC(=O)COc2cccc(F)c2)c1 | · | 0% | -1% | · | -4% | 5%
CCOc1ccc2c(c1)c(=O)c(C(=O)c1ccc(C)cc1)cn2Cc1ccccc1OC | 4% | · | · | · | · | -5%
Cc1cc(Cl)c2oc(C(=O)N3CCN(C(=O)c4ccco4)CC3)c(C)c2c1 | · | ? | ? | · | ? | 11µM*
Cc1cnc(NC(=O)c2ccc3c(c2)C(=O)N(Cc2cccnc2)C3=O)s1 | · | 2% | 4% | · | 3% | 1.7µM*
COc1ccc(/C=N\NC(=O)C2=NNC(=O)C2C)cc1 (configuration not stated) | 7% | ? | ? | ? | ? | 6µM*
Cc1cc(C(=O)CSc2nnc(-c3cccs3)o2)c(C)n1-c1ccccc1 | -42% | -12% | -6% | 3% | -5% | 6.7µM*
COc1ccc(OC)c(CCNC(=O)c2ccccc2NC(=O)C2=C(C)OCCS2)c1 | · | 4% | -9% | · | -1% | -17%
CC(=O)c1c(C)[nH]c(C(=O)OCC(=O)NCc2cccs2)c1C | · | 2% | ? | · | -4% | ?
Cc1ccc(OCc2ccc(C(=O)O)o2)c([N+](=O)[O-])c1 | ? | ? | 6% | 1% | ? | 27µM*
COC(=O)CC1C(=O)NCCN1C(=O)CSc1nnc(Nc2ccc(C)cc2)s1 (configuration not stated) | 5% | 2% | 7% | -4% | 0% | 17µM*
Cc1ccc(Nc2nc(CSc3nnnn3C)cs2)cc1 | 11µM* | 2.8µM* | ? | 1% | 3.5µM* | 3.4µM*
COC(=O)CSc1ccc2c(N)c(C(=O)OC)sc2c1 | ? | 2% | 0% | -4% | -2% | 19µM*
Nc1nnc(SCC(=O)Nc2ccc3c(c2)OCCO3)s1 | -52% | 3% | ? | -2% | 19% | 19µM*
CNc1nnc(-c2cccc(N(C)C)c2)s1 | 14µM* | ? | 11µM* | -5% | ? | 15µM*
SMILES | SMN2 splice enh | Rab9 prom act | ELG1 genotoxic | KinaseGlo FLuc | NPC1 prom act | FLuc counter
CCC(=O)NCCc1nc2cc(NC(=O)c3ccc(OC)cc3)ccc2n1C | 13µM* | ? | 8.9µM* | -3% | ? | 17µM*
O=C(CN1C(=O)NC2(CCCCCC2)C1=O)Nc1ccc2c(c1)CCC2 | 17% | -8% | -2% | 1% | 0% | -1%
COc1ccc(-c2[nH]ncc2/C=N\NC(=O)c2ccc(Br)o2)cc1OC | · | 0% | 0% | · | 4% | -19%
CSc1ccccc1NC(=O)C(=O)c1c[nH]c2ccccc12 | ? | ? | 12% | 0% | 26% | 15µM*
Nc1nc(N)c(N=Nc2ccc(C(=O)O)cc2)c(N)n1 | · | 16% | 0% | · | -2% | -17%
COc1ccc(-c2cc(C(=O)NC(Cc3cc4ccccc4[nH]3)C(=O)O)c(C)o2)cc1OC (configuration not stated) | · | ? | 16% | · | 22% | ?
CC1CCCCN1CCCNC(=O)c1ccc(Cc2nc3ccccc3[nH]2)cc1 (configuration not stated) | · | · | · | -2% | · | ·
CCC(Sc1nnc(C)n2c1cc1sccc12)C(=O)Nc1ccccc1F (configuration not stated) | · | · | · | · | · | -1%
Cc1cc(C(=O)CSc2nnc(N)s2)c(C)n1Cc1cccs1 | -75% | 0.28µM* | 0.92µM* | -1% | 0.56µM* | 0.85µM*
CC(C(=O)Nc1cc(C(F)(F)F)ccc1Cl)n1nnc2sc3c(c2c1=O)CCCC3 (configuration not stated) | 8% | · | · | · | · | -9%
COc1ccc(-c2nc(SCC(=O)c3ccc(Br)cc3)n[nH]2)cc1 | -13% | · | · | · | · | 1%
Cc1nc(NC(=O)COC(=O)CCc2nc3ccccc3s2)c(Cl)cc1Cl | -8% | -9% | 1% | -2% | -2% | 1%
Cc1ccccc1-c1cc2nc(C)c(C)c(=O)n2[nH]1 | · | ? | ? | · | ? | 19µM*
CCOc1ccccc1-c1n[nH]c(=S)o1 | -2% | -4% | -2% | 0% | -2% | -18%
CN(C)S(=O)(=O)NCCNc1ccc(C(F)(F)F)cc1[N+](=O)[O-] | 6% | 2% | 3% | 1% | -4% | 19µM*
O=S(=O)(Cc1ccccc1)Cc1cnc(Cl)s1 | 8% | 2% | 1% | 1% | -2% | 0%
O=C(/C=C\c1ccco1)c1ccc(NC(=O)c2ccco2)cc1 | · | ? | ? | -6% | ? | 11µM*
COc1cccc(-c2nnc(NC(=O)C3CCCCC3)o2)c1 | 11% | -3% | ? | -3% | 1% | 1%
COc1ccc(C(=O)O/N=C(\N)c2ccccc2)cc1 | · | 1.4µM* | 1.8µM* | · | 0.5µM* | 0.21µM*
O=C(O)CSCCc1ccccc1 | 4%[9.22 µM] | · | · | -3%[7.66 µM] | · | ·
COc1cc(C(=O)COC(=O)c2ccncc2)cc(OC)c1OC | · | · | 1% | · | · | ·
O=C(Nc1ccccc1)C1Cc2ccccc2CN1C(=O)c1ccco1 (configuration not stated) | 14% | 14% | 16% | 1% | 9% | 19µM*
CCC(=O)Nc1sc2c(c1C#N)CCCCC2 | ? | ? | 12% | 2% | 28% | -2%[2.3 µM]
COc1ccc(OCCCC(=O)N(C)CC(=O)Nc2ccccc2Cl)cc1 | · | -1% | 11% | · | 3% | 8%
C=C(C)C(=O)Nc1nnc(-c2cccs2)s1 | -3% | -2% | 9% | -3% | 0% | 17µM*
Cc1cccc(NC(=O)CN2C(=O)S/C(=C\c3ccc(-c4cccc(C(=O)O)c4C)o3)C2=O)c1 | 28% | 6% | 0% | 2% | -2% | 19µM*

Screens deposited in PubChem by National Center for Advancing Translational Sciences (NCATS).
